Source: the supplement of paper PMC10849652
About 7,900 targets were measured; listed, in parts, are those with a hit and a random draw of the rest. About 0.6% of all pairs of compound and target were hits. Unmarked numbers belong to inactive results.

Tests used:
Assay in all cases: log2 fold change, soluble protein after heating vs DMSO (PISA); higher = thermal stabilisation; K562 cells, 10 uM, 30 min; active = over 0.2 and 3.5 SD of the protein, either way, in both replicates (recomputed)
[1] = compound: CS(=O)(=O)c1ccc(-c2cnc(N)c(C(=O)Nc3ccccc3)n2)cc1
How it was run: (§1)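 K562 cells at 2×10^6 cells/mL were treated for 30 min with 10 μM compound, and aliquots were heated for 3 min over 48°C-58°C before pooling. Extraction used PBS with 0.5% NP-40 at 4°C, and soluble protein was the supernatant after 21,000xg for 90 min, measured by TMTpro 16plex LC-MS/MS with channel sums equalised. Thermal stability values, relative to control samples and from duplicates, are log2 fold changes.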

crizotinib = compound: C[C@@H](Oc1cc(-c2cnn(C3CCNCC3)c2)cnc1N)c1c(Cl)ccc(F)c1Cl [crizotinib]
How it was run: as §1

[2] = compound: C[C@@H]1COCCN1C2=NC(=NC(=C2)C3(CC3)S(=O)(=O)C)C4=C5C=CNC5=CC=C4
How it was run: as §1

[3] = compound: C[C@H](C1=CC=C(C=C1)C(=O)NC2=C3C=CNC3=NC=C2)N
How it was run: as §1

duvelisib = compound: C[C@H](Nc1ncnc2nc[nH]c12)c1cc2cccc(Cl)c2c(=O)n1-c1ccccc1 [duvelisib]
How it was run: as §1

gandotinib = compound: Cc1cc(Nc2cc(CN3CCOCC3)c3nc(C)c(Cc4ccc(Cl)cc4F)n3n2)n[nH]1 [gandotinib]
How it was run: as §1

tozasertib = compound: Cc1cc(Nc2cc(N3CCN(C)CC3)nc(Sc3ccc(NC(=O)C4CC4)cc3)n2)n[nH]1 [tozasertib]
How it was run: as §1

[4] = compound: Cc1cc(SCc2sc(-c3ccc(C(F)(F)F)cc3)nc2C)ccc1OCC(=O)O
How it was run: as §1

doramapimod = compound: Cc1ccc(-n2nc(C(C)(C)C)cc2NC(=O)Nc2ccc(OCCN3CCOCC3)c3ccccc23)cc1 [doramapimod]
How it was run: as §1

ispinesib = compound: Cc1ccc(C(=O)N(CCCN)[C@@H](c2nc3cc(Cl)ccc3c(=O)n2Cc2ccccc2)C(C)C)cc1 [ispinesib]
How it was run: as §1

bafetinib = compound: Cc1ccc(NC(=O)c2ccc(CN3CC[C@H](N(C)C)C3)c(C(F)(F)F)c2)cc1Nc1nccc(-c2cncnc2)n1 [bafetinib]
How it was run: as §1

[5] = compound: Cc1cccc(CC(=O)N2CCc3c2ccc(-c2cn(C)c4ncnc(N)c24)c3F)n1
How it was run: as §1

nilotinib = compound: Cc1cn(-c2cc(NC(=O)c3ccc(C)c(Nc4nccc(-c5cccnc5)n4)c3)cc(C(F)(F)F)c2)cn1 [nilotinib]
How it was run: as §1

[6] = compound: Cc1nc(Nc2n[nH]c3c2CN(C(=O)N[C@H](CN(C)C)c2ccccc2)C3(C)C)c2sccc2n1
How it was run: as §1

dasatinib = compound: Cc1nc(Nc2ncc(C(=O)Nc3c(C)cccc3Cl)s2)cc(N2CCN(CCO)CC2)n1 [dasatinib]
How it was run: as §1

[7] = compound: Cc1ncc(-c2ccnc(Nc3ccc(S(C)(=O)=O)cc3)n2)n1C(C)C
How it was run: as §1

[8] = compound: Cn1cc(-c2ccc3c(c2)CCN3C(=O)Cc2cccc(C(F)(F)F)c2)c2c(N)ncnc21
How it was run: as §1

[9] = compound: Cn1cc(-c2ccc3nnc(C(F)(F)c4ccc5ncccc5c4)n3n2)cn1
How it was run: as §1

tipifarnib = compound: Cn1cncc1[C@@](N)(c1ccc(Cl)cc1)c1ccc2c(c1)c(-c1cccc(Cl)c1)cc(=O)n2C [tipifarnib]
How it was run: as §1

mubritinib = compound: FC(F)(F)c1ccc(/C=C/c2nc(COc3ccc(CCCCn4ccnn4)cc3)co2)cc1 [mubritinib]
How it was run: as §1

Chain of UniProt Q92851 (Q92851 whole entry, looked up): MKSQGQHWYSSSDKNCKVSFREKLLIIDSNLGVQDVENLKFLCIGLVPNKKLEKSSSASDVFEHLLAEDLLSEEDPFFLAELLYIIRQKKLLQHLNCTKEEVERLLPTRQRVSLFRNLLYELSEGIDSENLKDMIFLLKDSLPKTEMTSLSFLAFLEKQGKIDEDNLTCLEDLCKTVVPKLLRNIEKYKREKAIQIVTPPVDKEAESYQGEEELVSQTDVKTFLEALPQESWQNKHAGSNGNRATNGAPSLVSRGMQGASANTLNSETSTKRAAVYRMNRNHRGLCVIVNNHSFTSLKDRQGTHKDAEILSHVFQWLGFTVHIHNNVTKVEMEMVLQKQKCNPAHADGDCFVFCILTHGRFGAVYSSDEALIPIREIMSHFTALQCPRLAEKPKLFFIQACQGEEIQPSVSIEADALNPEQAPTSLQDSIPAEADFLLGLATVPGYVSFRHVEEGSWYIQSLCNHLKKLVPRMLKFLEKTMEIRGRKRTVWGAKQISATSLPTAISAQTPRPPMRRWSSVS
Chain of UniProt Q5RI15 (Q5RI15 whole entry, looked up): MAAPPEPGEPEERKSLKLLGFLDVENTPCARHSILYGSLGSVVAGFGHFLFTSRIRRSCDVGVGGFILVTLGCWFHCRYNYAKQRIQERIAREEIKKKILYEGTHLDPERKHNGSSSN
Chain of UniProt Q00534 (Q00534 whole entry, looked up): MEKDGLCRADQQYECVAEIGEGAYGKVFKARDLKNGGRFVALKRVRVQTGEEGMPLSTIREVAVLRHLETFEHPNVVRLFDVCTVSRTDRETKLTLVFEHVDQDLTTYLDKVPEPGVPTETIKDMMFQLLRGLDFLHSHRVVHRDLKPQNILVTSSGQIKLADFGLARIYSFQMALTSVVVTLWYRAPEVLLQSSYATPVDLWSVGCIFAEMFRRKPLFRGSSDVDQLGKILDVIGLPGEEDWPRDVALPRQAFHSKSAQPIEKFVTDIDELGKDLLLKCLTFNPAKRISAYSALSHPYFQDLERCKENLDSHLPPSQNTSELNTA
Chain of UniProt P06493 (P06493 whole entry, looked up): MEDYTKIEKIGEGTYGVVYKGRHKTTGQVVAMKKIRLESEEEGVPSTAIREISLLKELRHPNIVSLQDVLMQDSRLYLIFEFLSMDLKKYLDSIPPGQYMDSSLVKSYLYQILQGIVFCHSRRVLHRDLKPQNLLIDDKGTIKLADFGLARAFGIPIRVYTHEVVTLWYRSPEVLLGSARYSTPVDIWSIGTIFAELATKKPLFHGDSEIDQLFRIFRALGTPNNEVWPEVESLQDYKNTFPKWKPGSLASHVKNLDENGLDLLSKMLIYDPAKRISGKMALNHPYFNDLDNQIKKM
Chain of UniProt Q9BT78 (Q9BT78 whole entry, looked up): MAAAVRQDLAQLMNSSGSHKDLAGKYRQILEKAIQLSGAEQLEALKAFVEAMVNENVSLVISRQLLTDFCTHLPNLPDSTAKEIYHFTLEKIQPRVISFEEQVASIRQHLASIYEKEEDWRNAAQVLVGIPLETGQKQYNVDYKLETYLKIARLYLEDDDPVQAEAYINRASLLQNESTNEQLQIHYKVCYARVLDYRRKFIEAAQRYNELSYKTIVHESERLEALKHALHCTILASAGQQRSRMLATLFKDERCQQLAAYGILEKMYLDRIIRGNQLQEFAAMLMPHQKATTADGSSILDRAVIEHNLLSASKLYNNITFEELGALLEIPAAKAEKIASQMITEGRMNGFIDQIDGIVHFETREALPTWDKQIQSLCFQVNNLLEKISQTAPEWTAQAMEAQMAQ
Chain of UniProt Q6NZI2 (Q6NZI2 whole entry, looked up): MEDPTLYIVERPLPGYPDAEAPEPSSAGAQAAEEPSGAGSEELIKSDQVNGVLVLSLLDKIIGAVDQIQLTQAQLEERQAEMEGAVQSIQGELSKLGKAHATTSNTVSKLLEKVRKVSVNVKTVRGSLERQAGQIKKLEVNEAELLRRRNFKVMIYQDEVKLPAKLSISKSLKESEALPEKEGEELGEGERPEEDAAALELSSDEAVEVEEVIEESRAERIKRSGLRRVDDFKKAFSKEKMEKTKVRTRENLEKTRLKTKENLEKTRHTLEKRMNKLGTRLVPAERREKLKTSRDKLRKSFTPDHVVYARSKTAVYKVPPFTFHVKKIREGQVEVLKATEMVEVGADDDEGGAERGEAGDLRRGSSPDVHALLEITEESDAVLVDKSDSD
Chain of UniProt Q99653 (Q99653 whole entry, looked up): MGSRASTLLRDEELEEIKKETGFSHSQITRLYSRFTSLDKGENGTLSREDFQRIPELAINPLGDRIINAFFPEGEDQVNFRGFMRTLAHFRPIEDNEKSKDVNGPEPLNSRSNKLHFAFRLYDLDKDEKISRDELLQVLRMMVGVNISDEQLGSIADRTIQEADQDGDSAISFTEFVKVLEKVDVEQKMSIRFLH
Chain of UniProt Q9UKF6 (Q9UKF6 whole entry, looked up): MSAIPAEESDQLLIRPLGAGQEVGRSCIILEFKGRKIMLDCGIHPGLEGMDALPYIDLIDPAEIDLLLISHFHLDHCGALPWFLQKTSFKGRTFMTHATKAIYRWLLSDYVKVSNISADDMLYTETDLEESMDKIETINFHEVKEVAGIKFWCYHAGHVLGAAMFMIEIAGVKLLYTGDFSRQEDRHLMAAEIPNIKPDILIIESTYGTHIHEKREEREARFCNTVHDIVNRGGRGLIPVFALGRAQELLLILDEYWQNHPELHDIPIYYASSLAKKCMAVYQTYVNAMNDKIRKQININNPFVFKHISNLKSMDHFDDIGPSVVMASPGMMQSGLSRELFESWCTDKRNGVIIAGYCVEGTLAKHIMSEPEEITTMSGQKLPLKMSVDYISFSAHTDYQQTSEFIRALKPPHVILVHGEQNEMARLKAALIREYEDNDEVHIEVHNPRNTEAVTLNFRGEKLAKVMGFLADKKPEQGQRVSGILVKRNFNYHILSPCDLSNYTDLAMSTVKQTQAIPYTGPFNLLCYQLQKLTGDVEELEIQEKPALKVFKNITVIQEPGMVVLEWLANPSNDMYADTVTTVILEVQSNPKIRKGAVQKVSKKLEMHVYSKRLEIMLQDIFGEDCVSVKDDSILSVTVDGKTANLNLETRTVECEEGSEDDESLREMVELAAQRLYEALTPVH
Chain of UniProt Q8N684 (Q8N684 whole entry, looked up): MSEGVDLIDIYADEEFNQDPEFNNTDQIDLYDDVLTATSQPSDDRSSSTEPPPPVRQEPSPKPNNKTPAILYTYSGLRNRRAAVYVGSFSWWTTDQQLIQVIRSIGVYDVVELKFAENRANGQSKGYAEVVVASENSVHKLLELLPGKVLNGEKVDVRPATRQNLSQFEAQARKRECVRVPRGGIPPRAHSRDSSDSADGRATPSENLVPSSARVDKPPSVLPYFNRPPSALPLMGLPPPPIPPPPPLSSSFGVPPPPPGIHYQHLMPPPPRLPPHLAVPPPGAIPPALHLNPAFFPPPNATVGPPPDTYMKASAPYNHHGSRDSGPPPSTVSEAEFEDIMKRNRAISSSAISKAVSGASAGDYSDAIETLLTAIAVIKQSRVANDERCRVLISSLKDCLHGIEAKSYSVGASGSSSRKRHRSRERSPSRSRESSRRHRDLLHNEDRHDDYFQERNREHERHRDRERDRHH
Chain of UniProt Q13555 (Q13555 whole entry, looked up): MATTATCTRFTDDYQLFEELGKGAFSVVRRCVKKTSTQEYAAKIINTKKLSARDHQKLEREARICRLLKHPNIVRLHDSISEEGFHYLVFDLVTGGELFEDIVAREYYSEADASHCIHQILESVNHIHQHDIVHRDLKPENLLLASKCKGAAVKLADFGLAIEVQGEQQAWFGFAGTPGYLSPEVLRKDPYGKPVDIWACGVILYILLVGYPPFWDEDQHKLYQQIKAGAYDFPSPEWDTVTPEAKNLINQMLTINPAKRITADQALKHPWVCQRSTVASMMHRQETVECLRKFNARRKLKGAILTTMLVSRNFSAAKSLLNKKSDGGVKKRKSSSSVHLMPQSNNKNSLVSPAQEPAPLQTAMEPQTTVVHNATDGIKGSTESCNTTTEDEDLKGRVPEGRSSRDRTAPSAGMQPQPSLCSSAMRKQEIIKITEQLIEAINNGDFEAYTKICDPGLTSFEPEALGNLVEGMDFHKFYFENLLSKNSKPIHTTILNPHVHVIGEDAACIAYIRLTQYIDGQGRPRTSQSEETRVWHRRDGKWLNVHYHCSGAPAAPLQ
Chain of UniProt O15234 (O15234 whole entry, looked up): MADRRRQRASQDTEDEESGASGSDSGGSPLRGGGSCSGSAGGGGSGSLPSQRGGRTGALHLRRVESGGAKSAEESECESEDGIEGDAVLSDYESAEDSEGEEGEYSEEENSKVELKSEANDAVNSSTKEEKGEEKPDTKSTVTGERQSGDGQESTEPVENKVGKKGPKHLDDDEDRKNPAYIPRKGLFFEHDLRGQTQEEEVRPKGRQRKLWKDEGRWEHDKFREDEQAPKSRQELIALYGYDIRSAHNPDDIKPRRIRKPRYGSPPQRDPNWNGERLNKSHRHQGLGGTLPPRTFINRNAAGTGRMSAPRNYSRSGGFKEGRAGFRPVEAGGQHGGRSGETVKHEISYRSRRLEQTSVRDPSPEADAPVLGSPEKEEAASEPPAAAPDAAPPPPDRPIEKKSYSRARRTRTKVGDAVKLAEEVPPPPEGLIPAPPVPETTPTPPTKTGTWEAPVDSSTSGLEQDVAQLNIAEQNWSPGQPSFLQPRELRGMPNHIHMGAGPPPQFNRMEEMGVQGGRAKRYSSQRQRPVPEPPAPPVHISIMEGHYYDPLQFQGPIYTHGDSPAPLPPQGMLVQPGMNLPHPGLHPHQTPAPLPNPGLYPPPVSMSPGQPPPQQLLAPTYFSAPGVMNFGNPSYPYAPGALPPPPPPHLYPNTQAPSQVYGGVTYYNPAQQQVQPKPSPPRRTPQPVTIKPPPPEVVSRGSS
Chain of UniProt Q99627 (Q99627 whole entry, looked up): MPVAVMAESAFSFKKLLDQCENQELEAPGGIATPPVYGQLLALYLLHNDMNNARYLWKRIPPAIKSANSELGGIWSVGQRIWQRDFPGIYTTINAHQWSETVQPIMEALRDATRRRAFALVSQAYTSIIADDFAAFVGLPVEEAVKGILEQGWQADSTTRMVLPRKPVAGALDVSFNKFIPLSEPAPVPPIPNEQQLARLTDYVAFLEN

| Target | log2 fold change [1] | log2 fold change (crizotinib) | log2 fold change [2] | log2 fold change [3] | log2 fold change (duvelisib) | log2 fold change (gandotinib) | log2 fold change (tozasertib) | log2 fold change [4] | log2 fold change (doramapimod) | log2 fold change (ispinesib) | log2 fold change (bafetinib) | log2 fold change [5] | log2 fold change (nilotinib) | log2 fold change [6] | log2 fold change (dasatinib) | log2 fold change [7] | log2 fold change [8] | log2 fold change [9] | log2 fold change (tipifarnib) | log2 fold change (mubritinib) |
| --- | --- | --- | --- | --- | --- | --- | --- | --- | --- | --- | --- | --- | --- | --- | --- | --- | --- | --- | --- | --- |
| CLUH, A0A494C0R8 | 0.055 | -0.575 (active) | 0.205 | 0.037 | 0.646 (active) | -0.214 | -0.11 | -0.031 | 0.113 | -0.028 | 0.016 | -0.445 | 0.264 | 0.015 | -0.051 | 0 | -0.018 | 0.532 (active) | 0.145 | 0.072 |
| COPS4 (UniProt Q9BT78) | -0.01 | 0.112 | 0.064 | -0.064 | 0.029 | 0.022 | 0.036 | 0.002 | -0.014 | 0.086 | 0.003 | 0 | 0 | -0.01 | -0.023 | 0.007 | 0.031 | 0.003 | -0.012 | 0.031 |
| CHP1 (UniProt Q99653) | 0.025 | 0.109 | -0.061 | -0.027 | 0.044 | 0.022 | 0.075 | -0.026 | -0.021 | 0.25 | 0 | -0.087 | 0.014 | 0.019 | 0.042 | 0.004 | 0.043 | -0.116 | 0.072 | 0.037 |
| COX20 isoform 2 (UniProt Q5RI15) | -0.043 | 0.063 | -0.098 | 0.01 | -0.017 | -0.385 | 0.022 | -0.001 | -0.001 | -0.017 | -0.072 | -0.241 | 0.017 | 0.012 | 0.049 | 0.009 | -0.044 | 0.023 | -0.069 | -0.092 |
| CAVIN1 (UniProt Q6NZI2) | -0.023 | -0.046 | -0.34 | 0.174 | -0.131 | 0.145 | 0.058 | 0.06 | 0.135 | 0.067 | 0.114 | 0.004 | -0.047 | 0.104 | -0.001 | -0.11 | -0.157 | -0.204 | 0.125 | -0.067 |
| CPSF3 (UniProt Q9UKF6) | -0.004 | 0.01 | 0.013 | -0.006 | 0.011 | -0.052 | 0.117 | 0.031 | 0 | -0.003 | -0.052 | 0.041 | -0.006 | -0.073 | -0.082 | -0.023 | -0.071 | -0.023 | -0.027 | 0.02 |
| CTBS (UniProt Q01459) | -0.05 | -0.166 | -0.078 | 0.04 | 0.017 | -0.078 | 0.069 | -0.018 | 0.009 | -0.092 | -0.483 (active) | -0.069 | 0.016 | -0.007 | -0.006 | -0.077 | -0.093 | 0.162 | 0.091 | 0.025 |
| COASY isoform 2 (UniProt Q13057) | -0.052 | -0.071 | 0.133 | -0.09 | 0.058 | -0.058 | -0.031 | 0.045 | -0.063 | -0.057 | -0.009 | 0.089 | -0.19 | 0.001 | -0.132 | 0.005 | 0.037 | -0.062 | -0.102 | -0.196 |
| CPQ (UniProt Q9Y646) | -0.013 | -0.023 | -0.001 | 0.049 | -0.113 | 0.055 | 0.004 | -0.058 | 0.03 | 0.011 | -0.207 (active) | 0 | 0.017 | 0.053 | 0.069 | -0.046 | 0.012 | -0.025 | 0.031 | 0.044 |
| CPSF7 isoform 3 (UniProt Q8N684) | -0.016 | 0.013 | 0.026 | -0.05 | 0.017 | -0.004 | -0.012 | 0.018 | -0.014 | 0.09 | 0.07 | -0.107 | 0.028 | -0.552 (active) | 0.012 | 0.044 | 0.003 | -0.027 | -0.048 | -0.048 |
| CASC3 (UniProt O15234) | -0.228 | 0.537 (active) | -0.412 (active) | 0.243 | 0.065 | 0.484 (active) | -0.088 | -0.067 | -0.025 | -0.094 | -0.064 | -0.069 | -0.064 | 0.481 (active) | 0.031 | 0.511 (active) | -0.079 | -0.069 | 0.004 | 0.084 |
| CDK1 (UniProt P06493) | 0.005 | -0.128 | -0.005 | -0.019 | 0.021 | -0.171 | -0.057 | 0 | -0.031 | 0.033 | 0.002 | -0.022 | 0.022 | -0.196 | -0.092 | -0.199 | -0.067 | -0.023 | -0.019 | 0.083 |
| CDK6 (UniProt Q00534) | 0.062 | -0.033 | -0.042 | -0.004 | 0.033 | -0.009 | 0.001 | -0.012 | 0.018 | 0.024 | -0.017 | -0.002 | -0.021 | -0.079 | -0.01 | 0.081 | -0.019 | -0.033 | -0.043 | 0.012 |
| CASP10 isoform 4 (UniProt Q92851) | 0.006 | -0.102 | 0.015 | -0.137 | -0.08 | -0.128 | 0.177 | 0.201 | 0.028 | -0.075 | 0.001 | -0.394 | -0.087 | -0.103 | -0.301 | 0.037 | -0.044 | 0.063 | 0.119 | 0.084 |
| COPS8 (UniProt Q99627) | -0.017 | 0.07 | 0.13 | -0.148 | 0.096 | 0.048 | 0.028 | 0.054 | 0.107 | 0.05 | -0.021 | 0.025 | 0.018 | -0.008 | 0.006 | 0.007 | 0.107 | 0.146 | -0.017 | 0.025 |
| CAMK2G isoform 6 (UniProt Q13555) | -0.02 | -0.146 | -0.064 | -0.116 | -0.025 | -0.041 | 0.028 | -0.004 | 0.073 | 0 | 0.064 | -0.148 | 0.002 | 0.642 (active) | -0.11 | 0.083 | 0.01 | -0.073 | -0.025 | -0.008 |
